Data on 58 compounds can be found in PubChem BioAssay AID588675 (Johns Hopkins Ion Channel Center, 2011).

Out of some 310,000 compounds screened, about 1,900 (0.61%) were called active.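 How the source made its calls: active means plate-corrected calcium response at least 3 library SD above typical, normal starting fluorescence, not activating the receptor alone; inactive means the rest.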 The list comes from a sample in which actives are over-represented; it also holds similar structures and randomly drawn compounds.

Mas-related G-protein coupled receptor member X1 (Homo sapiens), sequence (Q96LB2 whole entry, looked up): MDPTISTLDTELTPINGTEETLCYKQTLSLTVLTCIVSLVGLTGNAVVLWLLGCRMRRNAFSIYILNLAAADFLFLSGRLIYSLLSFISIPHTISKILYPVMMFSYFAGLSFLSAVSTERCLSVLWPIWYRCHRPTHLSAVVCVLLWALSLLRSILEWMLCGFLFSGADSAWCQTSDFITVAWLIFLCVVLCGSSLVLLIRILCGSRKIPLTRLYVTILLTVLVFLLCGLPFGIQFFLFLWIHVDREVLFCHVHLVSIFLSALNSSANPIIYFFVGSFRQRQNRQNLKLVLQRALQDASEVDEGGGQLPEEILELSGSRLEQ

The experiment has as its target Mas-related G-protein coupled receptor member X1 (Homo sapiens) (UniProt Q96LB2). Description: allosteric enhancers of human MrgX1 signaling – HEK293 cells, Fluo-4 calcium flux, primary screen (AID 588675).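 Further: compound read alongside a low EC10 to EC30 dose of BAM8-22 agonist.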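 On B-score: peak minus trough fluorescence over baseline measured at the second addition.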 The settings on record: MrgX1-HEK293, Fluo-4 calcium flux, FDSS, at 10 µM; active compounds read high.
In the case of `COc1ccc(Nc2nnc(C)c3ccccc23)cc1`, the B-score was 22.5 (active). `O=C(NNC(=O)c1cc2c(s1)CCCC2)c1ccccc1`: the B-score was 6.55 (active). The entry for `COc1cc(/C=C(\C#N)c2nc3ccccc3[nH]2)ccc1O` is “inactive”. Turning to `O=C(c1ccc(OC2CCN(C/C=C/c3ccc(F)cc3)CC2)cc1)N1CCCCC1`, the B-score result was “inactive”. Turning to `FC(F)(F)c1ccc2nnc(-c3c(Cl)cccc3Cl)n2c1`, the B-score result is “inactive”. Consider `COc1cccc(-c2cnc(OC(C)(C)C)nc2OC(C)(C)C)c1`, for which the B-score was 6.93 (active). Take `O=C(NC1C2CC3CC(C2)CC1C3)c1ccc(N2CCNCC2)c([N+](=O)[O-])c1` (stereo not drawn): the B-score entry is “inactive”. The entry for `CN(C(=O)CCNC(=O)Cn1ccc2ccccc2c1=O)c1ccc(Br)cc1` is “inactive”; for `CCOC(=O)c1ccc(-c2ccc(C(=O)Nc3cccnc3)o2)cc1` it is “inactive”; for `CCOc1cc(/C=C(\C#N)c2nc(-c3cccs3)c(NC(C)=O)s2)ccc1O` it is “inactive”. Consider `COc1ccccc1-n1nnnc1S(=O)(=O)Cc1ccc(Cl)cc1`, for which the B-score result is “inactive”. The entry for `C/C(=N\NC(=O)CC(C)C)c1c(C(F)(F)F)[nH]n(-c2nc3ccccc3s2)c1=O` is “inactive”. `COc1ccc(F)c(-c2nc(CN3CCC(c4ccccc4)CC3)c(C)o2)c1`: the B-score entry is “inactive”. `CCC(C)CCN1CCN=C1N(C)C` (stereo not drawn): the B-score result is “inactive”. On to `COc1cc(OC)c(-n2c(C)cc(C=O)c2C)cc1Cl`, for which the B-score was 9.68 (active). The entry for `O=C(Oc1ccc(Br)cc1C(=S)N1CCOCC1)c1cccc([N+](=O)[O-])c1` is “inactive”; for `COc1ccc(C2CC(=O)n3c(nc4ccccc43)S2)cc1OC` (stereo not drawn) it is “inactive”. Consider `COc1ccccc1CNC(=O)C1CCN(S(=O)(=O)c2ccc3c(c2)OCCO3)CC1`, for which the B-score entry was “inactive”.

`COC(=O)C1=C(C)NC2=C(C(=O)c3ccccc32)C1c1ccc(-c2ccc(C(=O)O)cc2)o1` (stereo not drawn): the B-score is 16.1 (active). As to `Cc1ccc(NC(=O)c2cc3ccccc3o2)cc1`, the B-score entry is “inactive”. As to `O=C1CCCCN1CCCC(=O)N1CCCC(Nc2ccc(F)cc2)C1` (stereo not drawn), the B-score result was “inactive”. Then `CC[N+](C)(CC)CCC[n+]1c(-c2ccccc2)c2cc(N)ccc2c2ccc(N)cc21`, with “inactive”; and `CN1C(=O)CC(c2ccccc2)C1=O` (stereo not drawn), with “inactive”; and `Cc1cccc(C)c1NC(=S)N(Cc1cccnc1)Cc1ccccc1Cl`, with 10.5 (active).

Turning to `COc1ccc(N(CC(=O)N/N=C/c2cccc3c2OCCO3)S(=O)(=O)c2ccc(NC(C)=O)cc2)cc1`, the B-score entry was “inactive”. Then `Cc1ccc(S(=O)(=O)N2[C@@H](c3cccc(Cl)c3)C(C(=O)O)=CC[C@H]2c2ccc(Cl)c(Cl)c2)cc1`, with “inactive”.

Turning to `O=C(/C=C/c1ccc(F)cc1)NC(=S)NNC(=O)c1cccnc1`, the B-score entry was “inactive”. Take `O=C(c1cc2c(s1)CCC2)N1CCN(c2ccccc2)CC1`: the B-score entry was “inactive”.

On to `CCOCc1nnc(NC(=O)CSc2ccc(C)cc2)s1`, for which the B-score result was “inactive”.

In the case of `CC(=O)c1ccc(NC(=O)c2ccc(-n3cncn3)c([N+](=O)[O-])c2)cc1`, the B-score result was “inactive”. `Cc1occc1C(=O)Nc1nnc(-c2ccncc2)s1`: the B-score is 7.38 (active). Consider `COc1ccc(C(=O)/C=C/c2ccc(-c3ccccc3)cc2)cc1CSCC(=O)O`, for which the B-score entry was “inactive”. As to `COc1ccc(Oc2cn[nH]c2-c2ccc(OC)cc2O)cc1`, the B-score is 6.54 (active).

Turning to `Cc1cc2c(cc1C)[n+](C)cn2CC(O)COCC1CC=CCC1` (stereo not drawn), the B-score result is “inactive”.

In the case of `CC(C)(C)c1nc2ccccc2c(=O)n1N1C(=O)c2ccccc2C1=O`, the B-score entry was “inactive”. The entry for `COc1cc(OC)c(-n2cc(-c3ccc(Cl)cc3)[nH]c2=O)cc1Cl` is “inactive”; for `Cc1c(C2=CCN(S(=O)(=O)c3ccc(Cl)cc3)CC2)c2ccccc2n1C` it is “inactive”. `COc1ccc(CCNC(=O)C(=O)NCc2ccccc2C)cc1OC`: the B-score result is “inactive”. In the case of `Cc1ccc(C(=O)Nc2nnc(-c3ccncc3)s2)o1`, the B-score entry is “inactive”.

Take `COc1cccc2c(C)c(C(=O)O)[nH]c12`: the B-score result is “inactive”. For `CC(NC(=O)c1ccc(N2CCNCC2)c([N+](=O)[O-])c1)C12CC3CC(CC(C3)C1)C2` (stereo not drawn), the B-score is 6.65 (active). Consider `CC(C)CC(=O)NC(=S)NCc1ccccc1`, for which the B-score entry was “inactive”. In the case of `CC1CCN(c2ccc(-c3ccc(NC(=O)c4ccco4)cc3)nn2)CC1`, the B-score result was “inactive”. In the case of `COCCCN(C(=O)CSCc1ccc(C)cc1)c1c(N)n(Cc2ccccc2)c(=O)[nH]c1=O`, the B-score result was “inactive”. Then `CCCC1C(=O)N2C(N(C)C)=Nc3ccc(C)cc3N2C1=O` (stereo not drawn), with “inactive”; and `Cc1ccc(C)c(-c2nnc(NC(=O)CS(=O)(=O)c3ccccc3)o2)c1`, with “inactive”; and `CCOc1ccc(C2=CC(c3ccccc3)n3ncnc3N2)cc1` (stereo not drawn), with 7.44 (active). As to `Cc1cc(/C=C2\SC(=O)N(C)C2=O)c(C)n1-c1cccc(C(=O)O)c1`, the B-score result is “inactive”. Regarding `O=C(Nc1cccc(Cl)c1)c1cc(S(=O)(=O)N2CCCCC2)c[nH]1`, the B-score entry is “inactive”. Regarding `Cc1cccc(NC(=O)CCN2CC(C)CC(C)C2)c1` (stereo not drawn), the B-score entry is “inactive”. Take `COc1ccc(OC)c(C(=O)c2ccc(Cl)cc2)c1`: the B-score entry is “inactive”.

For the compound `CCOc1ccccc1NS(=O)(=O)c1c[nH]c(C(=O)OC)c1`, the B-score result was “inactive”. In the case of `CC(=O)N1c2ccc(S(=O)(=O)N3CCCC(C(=O)Nc4cccc(Cl)c4)C3)cc2CC1C` (stereo not drawn), the B-score is 16.4 (active).

For `CN(c1ccccc1)S(=O)(=O)c1ccc(NC(=O)COc2ccccc2)cc1`, the B-score entry was “inactive”. For `COc1ccc(C(=O)C2CCCN(C(=O)c3cc4nc(C)cc(C)n4n3)C2)cc1F` (stereo not drawn), the B-score entry is “inactive”. As for `CC(=O)Nc1ccc(Nc2c([N+](=O)[O-])cc(S(C)(=O)=O)cc2[N+](=O)[O-])cc1`, the B-score result was “inactive”. `O=C(Oc1ccc(C(=S)N2CCOCC2)cc1)c1ccc(F)cc1`: the B-score is 12.3 (active). Turning to `CC(C)C(=O)Nc1ccc2oc(=O)ccc2c1`, the B-score result is “inactive”.
